# Source: paper PMC10668032, “Altered binding affinity of SIX1-Q177R correlates with enhanced WNT5A and WNT pathway effector expression in Wilms tumor”
# Whole data set: some 33,000 sequences, median “e-score” near -0.053, cut for the highest 2% near 0.38. The entries come from a sample that favours the highest values as a whole.
# Target: T1, SIX1 homeodomain (reference allele) (human, UniProt Q15475 108-198)
# T1 sequence: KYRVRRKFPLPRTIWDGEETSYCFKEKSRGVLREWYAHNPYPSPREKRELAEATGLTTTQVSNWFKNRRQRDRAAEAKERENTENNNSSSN
# Assay: universal protein binding microarray; Universal all-10-mer PBM (8x60K, AMADID 030236), 300 nM GST-tagged protein, Alexa Fluor 488 anti-GST; buffer, salt, pH and temperature not stated (as in Berger); high values mean tight binding
# Settings: protein: ivt; tags: N-terminal GST; dsDNA, one strand shown
# Outline: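 Binding of GST-tagged homeodomains is given as 8-mer E-scores from the Universal PBM Analysis Suite. The proteins were produced by in vitro transcription/translation, quantified by anti-GST western blot against a recombinant GST standard curve, and applied in duplicate at 300 nM final concentration to universal 'all 10-mer' protein binding microarrays (8×60K format).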
row,Sequence,binding signal [E-score]
1,ACTATCAC,0.279 ± 0.062
2,AGCTATAC,0.235 ± 0.02
3,GTATCCGA,0.426 ± 0.0105
4,AGCCGTAT,0.292 ± 0.018
5,ATACCGAT,0.3532 ± 0.00127
6,GGATACCA,0.426 ± 0.0353
7,TCCGATCA,0.212 ± 0.00764
8,CCTATCCC,0.291 ± 0.0369
9,ACGGTATG,0.157 ± 0.0316
10,AAGTATAC,0.338 ± 0.0623
11,GATACTTA,0.401 ± 0.0667
12,GATATGGC,0.418 ± 0.0102
13,AGGATAAG,0.181 ± 0.0696
14,TCATGGGA,0.153 ± 0.0225
15,CCGATCAC,0.346 ± 0.0289
16,GGATCCCA,0.37 ± 0.0601
17,GGATAGTA,0.332 ± 0.00348
18,ACTATACT,0.211 ± 0.0749
19,GATTGAGA,0.151 ± 0.0232
20,ATGTGATA,0.392 ± 0.0638
21,ATCGGATA,0.423 ± 0.00904
22,GAATACTC,0.155 ± 0.0382

row,Sequence,binding signal [E-score]
1,AGAATACT,0.208 ± 0.057
2,ATCATGAT,0.3975 ± 0.000976
3,ATCGTCTC,0.304 ± 0.0389
4,AGCGGATA,0.364 ± 0.0328
5,ATACCGGG,0.399 ± 0.016
6,ATCACTAA,0.166 ± 0.051
7,TATCTGCA,0.284 ± 0.0307
8,AAAATATC,0.154 ± 0.121
9,TATATAAA,0.197 ± 0.00308
10,CGTCTCGC,0.167 ± 0.0173
11,TATCATCA,0.412 ± 0.0218
12,ATCTATCC,0.372 ± 0.0185
13,AGATCATG,0.295 ± 0.0208
14,ATACTTAC,0.218 ± 0.0954
15,CTATCGCC,0.179 ± 0.0265
16,AATACGGA,0.169 ± 0.0478
17,CCCAGATC,0.38 ± 0.0205
18,ATCATCCA,0.275 ± 0.0117
19,ATCCCGCG,0.323 ± 0.0328
20,ATATCGAC,0.379 ± 0.00832
21,TAACGATA,0.315 ± 0.0478
22,GAACGATA,0.383 ± 0.0174

row,Sequence,binding signal [E-score]
1,ATACCTCC,0.403 ± 0.0208
2,CAACGATC,0.277 ± 0.0168
3,GATCCTAA,0.262 ± 0.00612
4,CTCCGGTA,0.244 ± 0.0299
5,CCTGATCA,0.306 ± 0.0156
6,ATCGATCC,0.389 ± 0.0532
7,ATAGCAGG,0.29151 ± 0.000127
8,GTAGGCCA,0.17 ± 0.0671
9,ATCTTGTC,0.153 ± 0.0184
10,ATATGGAC,0.173 ± 0.0129
11,GAGGTGTA,0.233 ± 0.0426
12,ATCAGCCA,0.237 ± 0.00617
13,GCATAATA,0.187
14,AAACCCGA,0.165 ± 0.0599
15,CCGATAAC,0.239 ± 0.00451
16,TATCGCCA,0.36392 ± 0.000113
17,GATGATCA,0.315 ± 0.00602
18,GTGGTGTA,0.286 ± 0.0221
19,CCATATAA,0.155 ± 0.0479
20,CCAATTAG,0.188 ± 0.014
21,GGATTACC,0.271 ± 0.0437
22,AGCGATCA,0.206 ± 0.0525

row,Sequence,binding signal [E-score]
1,ATCCCGGC,0.173 ± 0.0398
2,CATGATAG,0.274 ± 0.0672
3,ATGCATCA,0.198 ± 0.0685
4,AAGTATAA,0.184 ± 0.123
5,CAACACCC,0.24 ± 0.00973
6,AAGGGTGT,0.32 ± 0.00631
7,ATCAGCCC,0.308 ± 0.0315
8,CAGGGATA,0.328 ± 0.0119
9,CGGATATA,0.422 ± 0.00574
10,ATCGCGCG,0.213 ± 0.0714
11,CCGTATTC,0.177 ± 0.00726
12,TATCATGA,0.382 ± 0.0397
13,ACAGGATA,0.236 ± 0.0392
14,GATCTGAC,0.238 ± 0.00706
15,AGGGGTAC,0.178 ± 0.0933
16,CGGATATC,0.473 ± 0.0121
17,ATACTTGG,0.199 ± 0.00946
18,AACGATCA,0.2067 ± 0.00118
19,ACTATCAT,0.3 ± 0.0715
20,AGATGTAT,0.338 ± 0.00993
